Sampled rows, rich in hits. Any-hit rate of the full collection: about 7.9%.
KB-V1 cytotox = qHTS assay for MDR1-selective chemotherapeutics: Primary screen using the drug-selected MDR subline cells KB-V1 | KB-V1 MDR cells viability, CellTiter-Glo, 72 h | Potency, µM (series often up to 46.1 µM), actives largely listed as cytotoxic | 3.4% of 400,000 active | AID 1347076, 2019; further: on the % scale 0 is the no-effect control and ±100 the full control effect; nearly all actives have a fitted effect of over 60% in size
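Cytotoxicity via CellTiter-Glo luminescence after 72 h compound exposure at 37 degrees C. Cells: drug-selected KB-V1 line, DMEM phenol-red free plus 10% FBS. Compounds tested at multiple concentrations; normalized data fitted to concentration-effect curves.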
KB-3-1 tox = qHTS assay for MDR1-selective chemotherapeutics: Primary screen using the parental adenocarcinoma cell KB-3-1; 1.4% of 400,000 active; Potency, µM (highest dose often 46.1 µM), most hits filed as cytotoxic; KB-3-1 viability, CellTiter-Glo ATP luminescence, 72 h; AID 1347075, 2019; further: on the % scale 0 is the no-effect control and ±100 the full control effect; nearly all actives have a fitted effect of over 60% in size
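Cytotoxicity in the drug-sensitive parental line KB-3-1 was scored as loss of CellTiter-Glo luminescence following 72 h incubation with compound. Values come from curve fitting of normalized concentration-response data.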
MCF10A rerep = A quantitative high throughput screen for small molecules that induce DNA re-replication in MCF 10a normal breast cells | MCF 10A DNA re-replication, Hoechst nuclear intensity, 48 h | Potency, µM (top dose mostly 46.1 µM), without a hit: at the top dose activity, positive = re-replication, actives largely listed as activators | 2.9% of 350,000 active; further: % of control where 0% means no effect; nearly all actives have a fitted effect of over 50% in size
HT1080 IDH1KD tx = qHTS for induction of synthetic lethality in tumor cells producing 2HG: qHTS for the HT-1080-IDH1KD cell line. 2% of 360,000 active. AID 686971, 2013. Potency, µM (titrated, usually from 46.1 µM), inactives show at the highest dose activity, negative = toxicity, usual class: cytotoxic. HT-1080 IDH1 knockdown viability, ATP luminescence, 48 h;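 further: 0% = DMSO wells and -100% = cell-free medium wells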
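IDH1KD HT-1080 cells, 750/well, RPMI + 5% FBS; compound pinned after 2 h settling; 48 h, 37 °C; CellTiter-Glo luminescence; % activity normalised to DMSO and no-cell wells; curves fitted, classed by r2 and efficacy.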
SW480 rereplic = A quantitative high throughput screen for small molecules that induce DNA re-replication in SW480 colon adenocarcinoma cells; SW480 DNA re-replication, Hoechst DNA content imaging, 48 h; Potency, µM (top dose mostly 46.1 µM), without a hit: at the top dose re-replication activation, actives largely listed as activators; 1.8% of 340,000 active; AID 624297, 2012; further: % of control where 0% means no effect; nearly all actives have a fitted effect of over 55% in size
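Per well, 250 cells were exposed to pinned compound for 48 hr. Nuclear DNA was visualised with Hoechst (40 min, 37 C) and total object intensity recorded by fluorescence scanning.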
HT1080-NT tox = qHTS for induction of synthetic lethality in tumor cells producing 2HG: qHTS for the HT-1080-NT fibrosarcoma cell line. Potency, µM (titrated, usually from 46.1 µM), without a hit: at the top dose activity, negative = less viability, hits mostly cytotoxic. HT-1080-NT fibrosarcoma viability, CellTiter-Glo ATP luminescence, 48 h. AID 686970, 2013. 1.6% of 360,000 active;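 further: NT is the 2HG producing partner of a matched IDH1 knockdown line; 0% = DMSO-treated cells and -100% = media-only wells without cells; nearly all actives have a fitted effect of over 55% in size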
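Fibrosarcoma NT cells, 750 per well in 5% FBS RPMI, were exposed to compound for 48 hours. Viability: CellTiter-Glo luminescence.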
* marks the source's active call; other numbers are inactive results; i = inactive; u = inconclusive; x = no result shown; ! = not active in a repeat; [ ] = another dose, or the depositor's remark. The call rests on the fitted dose curve; in most records, active means well fitted curve in the direction sought with a large enough effect; inconclusive means small, poorly fitted or top-dose-only effect, or another doubt; inactive means no such curve, though single readings can be large; an effect the other way counts as inactive or inconclusive. Potency means the concentration at half of the fitted maximal effect.

SMILES | KB-V1 cytotox | KB-3-1 tox | MCF10A rerep | HT1080 IDH1KD tx | SW480 rereplic | HT1080-NT tox
CN(C)c1ccc(C(=O)N/N=C/C23CC[C@@H](O)CC2(O)CC[C@@H]2[C@@H]3CCC3(C)C(C4=CC(=O)OC4)CCC23O)cc1 (stereo partly specified) | u | 6.51µM* | u | 10.3µM* | 10.8% | u
COC(=O)C1=C(c2ccc(OC)c(OC)c2)C[C@@H]2CC[C@H]1N2C(=O)NC(C)C | i | i | -6.0% | 15.4% | 2.6%[9.22 µM] | 9.7%
C=CCNC(=O)c1c(N)n(Cc2ccco2)c2nc3ccccc3nc12 | i | i | 20.0% | u | 12.5% | u
COC(=O)C[C@]1(C(=O)OC)CN(C#N)N(c2ccc(Cl)cc2)C12c1ccccc1-c1ccccc12 | 5.8µM* | 5.17µM* | 5.17µM* | 4.11µM* | u | 10.3µM*
O=c1c2cc(N3CCOCC3)ccc2[nH]c(=S)n1Cc1ccc(Cl)cc1 | 20.6µM* | i | 2.59µM* | -0.9% | 12.8% | 2.9%
CC12CCC3C(CC=C4CC(O)CCC43C)C1CC(=CN1CCOCC1)C2=O (stereo unspecified) | i | i | 3.7% | -16.8% | 28.0% | -6.4%
O=C1NC(=O)C(=Cc2ccc(-c3cc(Cl)ccc3[N+](=O)[O-])o2)C(=O)N1 | u | i | -4.5% | -4.2% | -13.7% | -7.5%
Cc1ccc(N2C(=O)NC(=O)C3(Cc4ccccc4N4CCCC43)C2=O)cc1 (stereo unspecified) | i | i | 5.9% | 3.5% | -0.6% | 7.3%
CC(=O)[C@H]1CC[C@H]2[C@@H]3CCC4=CC(=O)CC[C@]4(C)[C@H]3CC[C@]12C | 5.8µM*! | 13µM*! | -2.2% | u | -0.9% | u
CCOC(=O)c1cccc(-[n+]2c(-c3ccccc3)cc(-c3ccccc3)cc2-c2ccccc2)c1 | i | u | 0.6% | 18.4µM* | u | u
O=C(O)CCCc1ccc(N(CCCl)CCCl)cc1 | i | i | u | 1.1% | u | -6.5%
C(=NN1CCCCCC1)c1c[nH]c2ccccc12 | i | i | 29.2% | 14.8% | 1.3% | 10.4%
Cc1ccc(-n2c(-c3cccs3)nc3ccccc3c2=O)cc1 | 23.1µM* | i | 11.4% | 8.9% | -4.8% | 11.9%
C[C@H]1C=CC(=O)O[C@H]1c1ccccc1 | u | 20.6µM* | u | -20.2% | -7.0%[9.22 µM] | -25.1%
O=C(NC1CONC1=O)OCC(Cl)(Cl)Cl (stereo unspecified) | i | i | 1.7% | 1.4% | 2.2% | -1.7%
CC(C)[C@H]1C(=O)O[C@H](C(C)C)C(=O)N(C)[C@@H](C(C)C)C(=O)O[C@H](C(C)C)C(=O)N(C)[C@@H](C(C)C)C(=O)O[C@H](C(C)C)C(=O)N1C | u | 5.8µM* | u | 3.26µM* | -0.3% | 4.11µM*
CN(C)CCOc1ccc(/C(=C(/CCCl)c2ccccc2)c2ccccc2)cc1 | u | i | 4.61µM* | u | -101.6% | 6.7%
Cc1cc(Cl)ccc1C(=O)C1CCCN(C2CCSCC2)C1 (stereo unspecified) | i | i | -17.6% | -27.1% | 19.7% | -16.8%
CC1OC(OC2CCC3(C)C(CCC4C3CC(O)C3(C)C(C5=CC(=O)OC5)CCC43O)C2)CC(O)C1OC1CC(O)C(OC2CC(O)C(OC3OC(CO)C(O)C(O)C3O)C(C)O2)C(C)O1 (stereo unspecified) | x | x | 5.7% | x | u | x
CC(=O)c1cccc(-c2ccnc3c2CC(C(=O)NCCc2ccccc2)O3)c1 (stereo unspecified) | 3.26µM* | 2.31µM* | x | u | x | u
O=C(Nc1ccccc1)N(Cc1ccc2c(c1)OCO2)C1CCN(Cc2ccccc2)CC1 | i | i | x | x | x | x
C#C[C@]1(O)CCC2C3CC=C4C[C@H](O)CC[C@]4(C)C3CC[C@@]21C (stereo partly specified) | i | i | 14.1% | -0.8% | -12.3% | -2.2%
CCN1/C(=C\C=C\C2=[N+](CC)c3ccccc3C2(C)C)C(C)(C)c2ccccc21 | 20.6µM* | u | u | 2.59µM* | u | 0.651µM*
CNC[C@H](O)c1ccc(O)cc1 | x | x | -10.0%[20.6 µM] | x | 0.7%[20.6 µM] | x
CCOc1ccc(-c2c(C)n(-c3ccc(OCC)cc3)c3[n+]2CCCCC3)cc1 | i | 1.64µM* | u | u | u | 14.6µM*
SMILES | KB-V1 cytotox | KB-3-1 tox | MCF10A rerep | HT1080 IDH1KD tx | SW480 rereplic | HT1080-NT tox
Cc1cc(-c2ccccc2)cc(C)[n+]1Cc1ccccc1 | i | 5.8µM* | -14.3% | -25.8% | -18.4%[9.22 µM] | -0.8%
O=C1C2CCCN2C(c2ccncc2)N1c1ccc(Cl)c(Cl)c1 (stereo unspecified) | i | i | 27.3% | -9.6% | 1.6% | -1.2%
c1ccc(-c2cc(-c3ccccc3)[n+](-c3ccccc3)c(-c3ccccc3)c2)cc1 | i | 4.61µM* | 20.6% | 5.8µM* | -4.3% | 3.66µM*
CN(C)c1nn(C(=O)Nc2cccc(C(F)(F)F)c2)cc1-c1ccccc1 | i | i | u | 0.5% | -2.3% | -15.8%
CC(c1ccccc1)n1cncc1C(=O)N1CCCC1=O (stereo unspecified) | i | i | 1.4% | 12.4% | -1.0% | 12.7%
FC(F)(F)c1ccccc1CNCCc1c[nH]c2ccccc12 | i | i | 10.3µM* | -13.5% | u | -23.4%
O=P(Oc1ccccc1)(Oc1ccccc1)C(O)c1ccccc1 (stereo unspecified) | i | i | -2.1% | 9.2% | -5.3% | 12.4%
O=C1/C(=C\c2ccc([N+](=O)[O-])cc2)N2CCC1CC2 | i | i | u | -0.6% | -0.3% | 11.4%
Fc1ccc([C@@H]2CCNC[C@H]2COc2ccc3c(c2)OCO3)cc1 | 23.1µM*! | u | u | 16.4µM* | u | 16.4µM*
CC1(C)C(C=C(Cl)Cl)C1C(=O)OCc1cccc(Oc2ccccc2)c1 (stereo unspecified) | i | i | 0.0052µM*! | -1.4% | -48.4% | u
Fc1ccc(CCNCc2ccc(Cl)c(Cl)c2)cc1 | i | i | 11.1% | u | u | u
Cc1cnc(C)c(Nc2nc(C(N)Cc3ccc(C(F)(F)F)cc3)cs2)n1 (stereo unspecified) | i | u | x | 16.4µM* | x | u
C[C@H]1CCCC(=O)CCC/C=C/c2cc(O)cc(O)c2C(=O)O1 | 16.4µM* | i | -16.2% | 6.2% | -29.5% | 0.4%
COc1ccc(CCN(C)Cc2c(F)cccc2F)cc1OC | 11.6µM* | i | u | -19.7% | 0.1% | 12.7%
Cc1ccc(-c2cc(-c3ccc(C)cc3)[n+](-c3ccccc3)c(-c3ccc(C)cc3)c2)cc1 | i | 5.8µM* | u | 7.31µM* | u | 5.17µM*
